Drawing on PubChem BioAssay (NCATS), this text covers Potency and outcome for six molecules.

SMILES strings stand for the structures. Results filed as inconclusive are left out. Activity calls are given as the source filed them. Calls follow the shape of the dose curve; as a rule, active = well fitted curve in the direction sought with a large enough effect; inconclusive = small, poorly fitted or top-dose-only effect, or another doubt; inactive = no such curve, though single readings can be large; an effect the other way counts as inactive or inconclusive.

Test [1] in a line: OV-KATE Cancer Cell Toxicity qHTS against the NCATS CANVASS Library (AID 1347345). Also: potency is read from the fitted curve at half-maximal effect. The gist of the method:
(§1)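 In this cytotoxicity screen, 1000 cells per well rested 4 hours, then received compound (11 concentrations) for a 72-hour incubation; an ATP-dependent luminescent signal (CellTiter-Glo) was the endpoint.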
In general terms: Quantitative high-throughput screening tests each substance at several concentrations.

The nature of test [2]: HPAF-II Cancer Cell Toxicity qHTS against the NCATS CANVASS Library (AID 1347346). Also: nearly all actives have a fitted effect of over 55% in size. Also: potency is read from the fitted curve at half-maximal effect. The method, boiled down:
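Using 1000 HPAF-II cells per well, we titrated compounds over 11 concentrations for 72 h at 37 degrees C/5% CO2, with bortezomib as control. Cell survival was quantified by CellTiter-Glo luminescence.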

Test [3] is described as follows: OV-SAHO Cancer Cell Toxicity qHTS against the NCATS CANVASS Library (AID 1347348). Also: nearly all actives have a fitted effect of over 55% in size. Also: potency is read from the fitted curve at half-maximal effect. The gist of the method: as §1
The nature of test [4]: HPAF-II 24hr Apoptosis Induction qHTS against the NCATS CANVASS Library (AID 1347356). The gist of the method:
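Using an 11-point qHTS format, HPAF-II cells in DMEM/10% FBS received compounds for 24 h; doxorubicin titration as control. Caspase-3/7 activity quantified by DEVD-luciferase luminescence.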

Test [5] is described as follows: HPAF-II 12hr Apoptosis Induction qHTS against the NCATS CANVASS Library (AID 1347358). Also: potency is read from the fitted curve at half-maximal effect. The method, boiled down:
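Twelve-hour compound exposure of HPAF-II cells in DMEM with 10% FBS, then luminescent Caspase-Glo 3/7 detection after 15 min at room temperature; doxorubicin control.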

The nature of test [6]: HEK293 24hr Apoptosis Induction qHTS against the NCATS CANVASS Library (AID 1347359). Also: potency is read from the fitted curve at half-maximal effect. The gist of the method:
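Caspase-3/7 activation measured as luminescence from the DEVD-based Caspase-Glo reagent, 15 min at room temperature, following 24-hour compound treatment of HEK293 cells.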

A short description of test [7]: HPAF-II 18hr Apoptosis Induction qHTS against the NCATS CANVASS Library (AID 1347360). Also: potency is read from the fitted curve at half-maximal effect. The gist of the method: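 HPAF-II cells at 500/well were exposed for 18 h at 37 C to an 11-point compound series. Caspase-3/7 activity was read by Caspase-Glo luminescence after 15 min at RT.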
In test [8] the target is Luciferin 4-monooxygenase (Photinus pyralis) (UniProt P08659). Nature of the test: Firefly luciferase counterscreen qHTS: Assay Interference Panel against the NCATS CANVASS Library (AID 1347363). Also: series mostly up to about 57 µM. The gist of the method:
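Luminescence inhibition readout: compounds (11-point qHTS) sat 15 min at room temperature with substrate mix (0.013 mM luciferin and ATP), then firefly luciferase was added and signal read 5 min later.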

A short description of test [9]: qHTS for ATAD5 Agonist screened against the NCATS CANVASS Library (AID 1347367).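 Also: luciferase reporter driven by ATAD5 which rises upon DNA damage.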 The gist of the method:
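Luciferase reporter under ATAD5 control, stably integrated in HEK293T cells (2000/well). Compounds (11 points) incubated 16 h at 37C; viability read first by CellTiter-Fluor, then luminescence reporting ATAD5 activation. MMS positive control.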

Test [10] can be described thus: MCF7 Cancer Cell Toxicity qHTS against the NCATS CANVASS Library (AID 1347369). Also: potency is read from the fitted curve at half-maximal effect. The gist of the method:
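MCF7 cells (500/well) were exposed 72 h at 37 °C to compounds in an 11-point series. Viability was read as ATP content by CellTiterGlo luminescence.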

A short description of test [11]: qHTS for ATAD5 Antagonist screened against the NCATS CANVASS Library (AID 1347370). Also: nearly all actives have a fitted effect of over 65% in size. Also: potency is read from the fitted curve at half-maximal effect. The method, boiled down:
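HEK293T-ATAD5 luc reporter, 2000 cells/well; 5hr attach; cpd + 10 uM 5-FUrd; 16hr 37C, 5% CO2. Readouts: CellTiter-Fluor fluorescence (1hr), then Amplite luciferase luminescence (30min RT).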

Test [12] can be described thus: J3T Cancer Cell Toxicity qHTS against the NCATS CANVASS Library (AID 1347371). Also: potency is read from the fitted curve at half-maximal effect. The gist of the method: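 ATP-based cytotoxicity in canine J3T cells: 72 hr exposure at 37C, 11-point titration, CellTiterGlo luminescent detection.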
For test [13], the target named is Nuclear receptor subfamily 1 group I member 3 (Homo sapiens) (UniProt Q14994). In words: qHTS for Constitutive Androstane Receptor (CAR) Agonist screened against the NCATS CANVASS Library (AID 1347373).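 Also: every well also contained 1.5 µM PK11195 alongside the test compound.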 The method, boiled down:
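In an 11-point concentration series, compounds were incubated 24hr with HepG2 cells carrying hCAR and a CYP2B6-2.2kb reporter, with PK11195 at 1.5uM final. A CellTiter-Fluor viability read preceded the ONE-Glo luminescence read.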

Test [14] can be described thus: 10-beta competent E. coli microbial cell viability qHTS against the NCATS CANVASS Library (AID 1347376). Also: series mostly up to about 46 µM. The gist of the method: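 Overnight 37C exposure of 10-beta E. coli (0.2 OD) to an 11-point concentration series; ATP-based luminescence after 20 min room-temperature reagent incubation; daunomycin as control.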
Test [15] is described as follows: qHTS for H2AX Agonists against the NCATS CANVASS Library (AID 1347378). Also: potency is read from the fitted curve at half-maximal effect. The gist of the method: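 CHO-K1 cells (1000/well, overnight at 37C) exposed to compounds at several concentrations for 3 hr at 37C, 0.76% DMSO final. Lysates read by TR-FRET (phospho-H2AX S139 Eu-cryptate antibody / H2AX-d2 antibody) after 24 hr at room temperature; 665/615 nm ratio.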
Test [16] can be described thus: qHTS for Inflammasome Signaling Inhibitors: IL-1-beta AlphaLISA screen against the NCATS CANVASS Library (AID 1347379).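 Also: human THP-1 cells primed with LPS then triggered with ATP.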 The method, boiled down:
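THP-1, 1 hr compound pre-incubation, then LPS 250 ng/mL + ATP 1.25 mM (final); 16 hr total with compound; IL-1B AlphaLISA, ex 680/em 615 nm; 11-point qHTS, up to 57.5 uM final.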

Test [17] is described as follows: Cytotoxicity qHTS for assessment of Hepg2 cells membrane integrity screened against the NCATS CANVASS Library (AID 1347387). The gist of the method:
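Membrane damage in HepG2 monolayers was estimated from released LDH, measured with CytoTox-ONE (ex 560/em 590 nm), after 5 hr treatment across 0.59 nM - 46 uM final.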

A short description of test [18]: Vero-766 cells viability qHTS against the NCATS CANVASS Library: Counterscreen for Zika virus inhibition assay (AID 1347394). Also: nearly all actives have a fitted effect of over 60% in size. Also: potency is read from the fitted curve at half-maximal effect. The method, boiled down: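 Vero 766 cells (1000/well), without Zika virus, were exposed to compounds for 72 h at 37C. Viability was measured by CellTiter Glo luminescence. Media-only wells served as 100% inhibition.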
A short description of test [19]: Viability qHTS for inhibitors of the SERCaMP assay screened against the NCATS CANVASS Library (AID 1347400). Also: nearly all actives have a fitted effect of over 70% in size. Also: potency is read from the fitted curve at half-maximal effect. The method, boiled down:
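Measures loss of viability in SERCaMP reporter SH-SY5Y cells treated for 48 h with compounds; luminescent ATP detection by CellTiter-Glo.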

The nature of test [20]: U-118MG Cancer Cell Toxicity qHTS against the NCATS CANVASS Library (AID 1347351). Also: potency is read from the fitted curve at half-maximal effect. The gist of the method: as §1

Chain of Nuclear receptor subfamily 1 group I member 3 (Homo sapiens) (Q14994 whole entry, looked up): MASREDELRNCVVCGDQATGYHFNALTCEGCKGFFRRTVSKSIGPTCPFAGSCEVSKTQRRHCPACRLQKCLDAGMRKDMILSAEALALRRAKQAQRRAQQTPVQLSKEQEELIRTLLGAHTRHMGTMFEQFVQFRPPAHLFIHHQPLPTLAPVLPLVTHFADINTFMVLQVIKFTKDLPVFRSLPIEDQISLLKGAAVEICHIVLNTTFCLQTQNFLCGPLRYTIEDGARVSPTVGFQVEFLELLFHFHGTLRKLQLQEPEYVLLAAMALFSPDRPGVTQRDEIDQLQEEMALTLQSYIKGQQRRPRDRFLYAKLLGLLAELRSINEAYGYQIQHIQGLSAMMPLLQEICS
Chain of Luciferin 4-monooxygenase (Photinus pyralis) (P08659 whole entry, looked up): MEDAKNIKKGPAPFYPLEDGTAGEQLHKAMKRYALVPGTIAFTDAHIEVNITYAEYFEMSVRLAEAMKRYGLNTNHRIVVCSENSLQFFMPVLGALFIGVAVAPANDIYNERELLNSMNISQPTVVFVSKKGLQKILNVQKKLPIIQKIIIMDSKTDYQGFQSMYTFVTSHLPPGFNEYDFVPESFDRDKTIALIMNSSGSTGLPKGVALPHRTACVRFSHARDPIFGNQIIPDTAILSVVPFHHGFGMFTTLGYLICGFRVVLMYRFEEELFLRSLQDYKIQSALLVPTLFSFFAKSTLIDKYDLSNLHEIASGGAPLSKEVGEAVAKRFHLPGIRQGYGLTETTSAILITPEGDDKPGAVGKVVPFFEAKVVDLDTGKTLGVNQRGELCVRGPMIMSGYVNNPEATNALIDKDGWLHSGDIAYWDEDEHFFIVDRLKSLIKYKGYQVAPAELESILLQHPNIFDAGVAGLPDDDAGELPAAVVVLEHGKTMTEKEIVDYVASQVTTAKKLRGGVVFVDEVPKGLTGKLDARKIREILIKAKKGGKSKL

Regarding `CN1C(=O)C2C(N=CN2C)N(C)C1=O` (stereo not given), the Potency entry in test [1], in [2], in [3], in [5], in [6] and in [7] was “inactive” in each case. The Potency result in test [8], in test [9], in test [10], in test [11], in [12] and in test [15] was “inactive” in each case. The Potency result in test [16], in test [18] and in test [19] was “inactive” each time. Also, the outcome in test [4], in [13], in [14] and in test [17] was inactive.
As for `CCC[C@@H](C)/C=C(\C)[C@H](O)[C@H](C)/C=C/CC[C@@H](O)[C@H](C)[C@H](O)[C@H](C)[C@H](O)[C@H](C)[C@H]1O[C@H]([C@H](C)C(=O)O)CC[C@@H]1C`, the Potency is 3.75 µM (active) in test [1]; 4.73 µM (active) in test [2]; 3.34 µM (active) in test [3]; 16.8 µM (active) in test [20]; 16.5 µM (active) in test [10]; 9.33 µM (active) in test [18]. The Potency in test [19] is 27 µM (active). The result in [4], in test [13] and in [14] was inactive. Further, the Potency entry in [5], in test [6], in test [7], in test [8], in test [9] and in test [12] was “inactive” throughout. Also, the Potency entry in test [15] is “inactive”.
On to `C=C1C[C@@]23C=CC(=O)[C@@](C)(CCC(=O)Nc4c(O)ccc(C(=O)O)c4O)C2C[C@@H]1C(O)C3` (stereo not given in full), for which the Potency entry in test [1], in test [2], in test [3], in test [20], in [5] and in [6] was “inactive” in each case. In addition, the Potency entry in test [7], in [8], in test [9], in [10], in test [11] and in test [12] was “inactive” throughout. For the same molecule, the Potency result in test [15], in test [16], in [18] and in test [19] was “inactive” each time. In addition, the molecule was called inactive in test [4], in test [13], in test [14] and in [17].
Regarding `O=C1C[C@@H](c2ccc(O)c(-c3c(O)cc(O)c4c3O[C@H](c3ccc(O)cc3)CC4=O)c2)Oc2cc(O)cc(O)c21`, the Potency result in test [1], in test [2], in [3], in test [20], in [5] and in test [6] was “inactive” throughout. Further, the Potency result in [7], in [8], in test [9], in [10], in test [11] and in test [12] was “inactive” each time. Further, the Potency entry in test [15], in test [16], in test [18] and in [19] was “inactive” each time. Further, the result in test [4], in test [13], in test [14] and in test [17] was inactive.
For the molecule `CN1C(=O)[C@]23SS[C@@]1(C)C(=O)N2[C@H]1Nc2ccccc2[C@]1(c1c[nH]c2ccccc12)[C@@H]3O`, the Potency in test [1] was 1.06 µM (active); in test [2] it was 0.841 µM (active); in test [3], 0.838 µM (active); in test [5], 0.59 µM (active); in test [6] it was 5.26 µM (active); in test [7] it was 0.469 µM (active). Further, the Potency in test [10] is 3.7 µM (active); in test [11], 4.67 µM (active); in [12], 1.66 µM (active); in test [15], 21.7 µM (active); in test [16], 1.53 µM (active); in [18] it was 6.6 µM (active). For the same molecule, the Potency in test [19] was 2.4 µM (active). Also, the Potency entry in test [8] and in test [9] was “inactive” in each case. In addition, the call in test [13], in test [14] and in test [17] was inactive.
As for `CC(=O)O[C@@H]1C=C2C(=O)OC[C@]2(O)[C@@]2(C)CCCC(C)(C)[C@H]12`, the Potency in test [1] is 5.94 µM (active); in [2], 13.3 µM (active); in test [3], 5.94 µM (active); in [20], 18.8 µM (active); in [16], 10.9 µM (active); in test [18], 16.6 µM (active). Moreover, the Potency in [19] was 12 µM (active). In addition, the Potency result in test [8] and in test [9] was “inactive” throughout. For the same molecule, the result in [13] and in test [14] was inactive.
